From PubChem BioAssay AID1240 (Sanford-Burnham Center for Chemical Genomics, 2008)
Hit rate of the full screen: of about 50,000 compounds, about 800 (1.6%) showed an effect of 50% or more. Shown is part of a subset that was picked to be rich in strong results.

Molecular target: Bcl-2-like protein 10 (Homo sapiens) (UniProt Q9HD36)
Assay: Phenotype converters, Bcl-B/TR3 peptide binding displacement, primary biochemical FP (AID 1240);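 note: 0% = Bcl-B with tracer peptide and DMSO and 100% = tracer peptide lacking Bcl-B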
Details: GST-Bcl-B / FITC-TR3 peptide fluorescence polarization; stronger effect = higher value; compound at 3.75 mg/L

Chain of Bcl-2-like protein 10 (Homo sapiens) (Q9HD36 whole entry, looked up): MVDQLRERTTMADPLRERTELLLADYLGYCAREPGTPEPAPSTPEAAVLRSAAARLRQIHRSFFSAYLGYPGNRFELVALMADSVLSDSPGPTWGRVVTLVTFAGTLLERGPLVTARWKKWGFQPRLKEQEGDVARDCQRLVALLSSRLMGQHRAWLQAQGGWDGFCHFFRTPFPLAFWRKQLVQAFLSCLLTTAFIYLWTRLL

**Q.** How did the displacement turn out when `CCN(CC)CCCCOc1ccc(Cl)c(C)c1` was run?
**A.** The displacement was -10.7%.

**Q.** `O=C(O)CCC(=O)Nc1ccc(F)cc1` was tested. Which displacement did it give?
**A.** The displacement was -7.3%.

**Q.** `O=C1N/C(=N/N=C\c2ccc(-c3ccc(Cl)cc3)o2)SC1Cc1ccccc1` (stereo not drawn) was tested. Which displacement did it give?
**A.** The displacement was 17%.

**Q.** `CC(=O)OC1CC(C)(C)N([O])C(C)(C)C1` was tested. Which displacement did it give?
**A.** Its displacement is 5.8%.

**Q.** How did the displacement turn out when `O=c1c2c(nc3cc(-c4ccc(Cl)cc4)[nH]n13)CCS2` was run?
**A.** Its displacement is 115%.

**Q.** With `COc1c(Cl)cc(C(=O)Nc2cc(-c3nc4cc(Cl)ccc4o3)ccc2C)cc1Cl` as the molecule, how does the displacement read?
**A.** Its displacement is 7.7%.

**Q.** Which displacement does the source give for `O=C1OC(c2cccc(F)c2)=N/C1=C\c1ccc(F)cc1` here?
**A.** Its displacement is -2.2%.

**Q.** `COc1cc(NC(=O)c2ccc(-c3ccc(Br)cc3)o2)ccc1NC(=O)c1ccco1` was tested. Which displacement did it give?
**A.** The displacement was 158%.

**Q.** For `O=C(/C=C/c1ccc(-c2cccc(C(F)(F)F)c2)o1)c1ccc(F)cc1`, which displacement is on record?
**A.** Its displacement is -28.8%.

**Q.** For `COc1ccc(CC(=O)N=Nc2c(O)n(CN3CCN(C)CC3)c3ccccc23)cc1`, which displacement is on record?
**A.** Its displacement is -3%.

**Q.** For `O=c1c2ccccc2nc(/C=C/c2c[nH]c3ccccc23)n1-c1cccc([N+](=O)[O-])c1`, which displacement is on record?
**A.** Its displacement is -2.2%.

**Q.** Which displacement does the source give for `O=C1OC(c2cccs2)=N/C1=C\c1cccc(Cl)c1Cl` here?
**A.** The displacement was 29.5%.

**Q.** Which displacement does the source give for `Cc1cc2nc(-c3ccc(C)c(NC(=O)/C=C/c4ccco4)c3)oc2cc1C` here?
**A.** Its displacement is -5.3%.

**Q.** Which displacement does the source give for `Nc1sc(=S)nc2sc3c(c12)CCN(Cc1ccccc1)C3` here?
**A.** Its displacement is 74%.

**Q.** How did the displacement turn out when `CN(C)c1ccc(-c2ncnn2-c2sc3c(c2C#N)CCCC3)cc1` was run?
**A.** Its displacement is 3.1%.

**Q.** Which displacement does the source give for `COc1ccc(C2=C/C(=C/c3ccc(Cl)cc3)C(=O)O2)cc1OC` here?
**A.** The displacement was 105%.

**Q.** `CCOc1ccc(/C=C2\SC(=S)N(c3ccc(OC)cc3)C2=O)cc1OC` was tested. Which displacement did it give?
**A.** The displacement was 114%.

**Q.** With `COc1ccc(S(=O)(=O)N(CC(=O)N2CCN(c3ccccc3)CC2)c2ccc(C)cc2)cc1OC` as the molecule, how does the displacement read?
**A.** Its displacement is 6.1%.

**Q.** With `Cc1cc(C)c(C(=O)/C(=C/c2ccc(I)cc2)c2ccccc2)c(=O)[nH]1` as the molecule, how does the displacement read?
**A.** Its displacement is -1.1%.

**Q.** How did the displacement turn out when `CC(C)c1nnc(NC(=O)Nc2ccc(Cl)cc2)s1` was run?
**A.** The displacement was 2.3%.

**Q.** For `COc1ccc(N2C(=O)Cn3c2nc2c3c(=O)n(C)c(=O)n2C)cc1`, which displacement is on record?
**A.** The displacement was 61.6%.

**Q.** `O=C(/C=C/c1ccc(-c2ccccc2Cl)o1)c1ccc(F)cc1` was tested. Which displacement did it give?
**A.** Its displacement is 6.5%.

**Q.** How did the displacement turn out when `O=C(O)c1ccc(Cl)c(-c2ccc(C=C3C(=O)c4ccccc4C3=O)o2)c1` was run?
**A.** Its displacement is 99.1%.

**Q.** With `Cc1ccc(CNS(=O)(=O)c2ccccc2[N+](=O)[O-])cc1` as the molecule, how does the displacement read?
**A.** Its displacement is 5.2%.

**Q.** How did the displacement turn out when `CN1C(=O)/C(=C\c2ccc(OCc3cccc4ccccc34)cc2)SC1=S` was run?
**A.** The displacement was -0.8%.

**Q.** Which displacement does the source give for `O=c1[nH]c(=S)[nH]c(O)c1C=Nc1cc(Cl)ccc1O` here?
**A.** The displacement was 3.2%.

**Q.** Which displacement does the source give for `COc1ccc(NC(=O)/C(C#N)=C/c2cn(CC(=O)Nc3ccccc3)c3ccccc23)cc1` here?
**A.** The displacement was -21.4%.

**Q.** How did the displacement turn out when `COC(=O)c1ccccc1NC(=O)c1cnn2c(C(F)(F)F)cc(-c3ccccc3)nc12` was run?
**A.** The displacement was 11.9%.

**Q.** `Clc1ccc(-c2noc(-c3ccc(Cl)cc3Cl)n2)cc1` was tested. Which displacement did it give?
**A.** Its displacement is 4.3%.

**Q.** How did the displacement turn out when `O=C1/C(=C/c2ccccc2)SC(=S)N1c1ccccc1Cl` was run?
**A.** The displacement was -7.4%.

**Q.** How did the displacement turn out when `CSc1nc(-c2ccccc2)nc2[nH]c(-c3ccccc3)cc(=O)c12` was run?
**A.** The displacement was 44.4%.

**Q.** For `COC(=O)c1cc(N=NC2=C(O)CC(C)(C)CC2=O)cc(C(=O)OC)c1`, which displacement is on record?
**A.** The displacement was -7.3%.

**Q.** `O=C(NN1C(=O)/C(=C\c2ccccn2)SC1=S)c1ccccc1` was tested. Which displacement did it give?
**A.** Its displacement is -15.1%.

**Q.** With `CN1C(=O)NC(=O)/C(=C\c2ccc(Cl)cc2Cl)C1=O` as the molecule, how does the displacement read?
**A.** The displacement was 3.8%.

**Q.** How did the displacement turn out when `CC(=O)NC1=NC(=O)/C(=C\c2cccc([N+](=O)[O-])c2)S1` was run?
**A.** Its displacement is -42.2%.

**Q.** With `O=c1oc2cc(O)c([N+](=O)[O-])cc2cc1-c1csc(-c2cc3ccccc3oc2=O)n1` as the molecule, how does the displacement read?
**A.** The displacement was -10%.

**Q.** Which displacement does the source give for `COc1cc(OC)cc(-c2nc3ccc(C)cc3c(=O)o2)c1` here?
**A.** The displacement was -17.8%.

**Q.** How did the displacement turn out when `COc1cc(NC(=O)CCCOc2ccccc2)c(OC)cc1Cl` was run?
**A.** Its displacement is 71.9%.

**Q.** `COc1ccc(S(=O)(=O)N(CC(=O)Nc2ccc(C)c(C)c2)c2ccc(C)cc2)cc1OC` was tested. Which displacement did it give?
**A.** The displacement was 17.2%.

**Q.** For `CN(C)c1ccc(NS(=O)(=O)c2ccccc2[N+](=O)[O-])cc1`, which displacement is on record?
**A.** Its displacement is 9.8%.

**Q.** How did the displacement turn out when `CC(C)C1=NN2C(=N)/C(=C/c3ccc(-c4ccc(F)c(Cl)c4)o3)C(=O)N=C2S1` was run?
**A.** The displacement was 146%.

**Q.** For `O=C(Nc1sc2c(c1C(=O)Nc1ccccn1)CCCCC2)c1ccccc1`, which displacement is on record?
**A.** The displacement was 95%.

**Q.** Which displacement does the source give for `O=C(NCCCNC(=O)c1cccc(F)c1)c1cccc(F)c1` here?
**A.** Its displacement is 3.2%.

**Q.** `O=C(Nc1sc2c(c1C(=O)N1CCCCC1)CCCCC2)c1ccc([N+](=O)[O-])cc1` was tested. Which displacement did it give?
**A.** The displacement was -2.1%.

**Q.** For `O=C(Nc1ccccc1C(=O)N=Nc1c(O)[nH]c2ccc([N+](=O)[O-])cc12)c1ccccc1`, which displacement is on record?
**A.** The displacement was -1.3%.

**Q.** How did the displacement turn out when `COc1ccc(-c2ccc(/C=C3/C(=O)NC(=O)N(c4ccc(C)cc4)C3=O)o2)c([N+](=O)[O-])c1` was run?
**A.** Its displacement is 83.5%.

**Q.** How did the displacement turn out when `Cc1ccc2[nH]c(O)c(N=NC(=O)c3cc4ccccc4nc3C)c2c1` was run?
**A.** Its displacement is 5.5%.

**Q.** How did the displacement turn out when `O=C1/C(=C/c2ccc(-c3ccccc3[N+](=O)[O-])o2)SC(=S)N1c1cccc(C(F)(F)F)c1` was run?
**A.** The displacement was -3%.

**Q.** Which displacement does the source give for `C=CCN1C(=O)/C(=C\c2ccc(C(=O)OC)cc2)SC1=S` here?
**A.** The displacement was 7.8%.

**Q.** How did the displacement turn out when `COc1ccc(NC(=O)CCCOc2ccccc2)c(OC)c1` was run?
**A.** The displacement was -3.2%.

**Q.** With `CN(C)c1ccc(CC2(CC(=O)c3ccccc3)C(=O)c3ccccc3C2=O)cc1` as the molecule, how does the displacement read?
**A.** Its displacement is 1.8%.

**Q.** For `CC(=O)NC1=NC(=O)/C(=C\c2ccccc2C)S1`, which displacement is on record?
**A.** Its displacement is -6.5%.

**Q.** How did the displacement turn out when `CCN1C(=O)/C(=C\c2cc(Cl)c(OCCOc3cccc(OC)c3)c(OC)c2)SC1=S` was run?
**A.** Its displacement is 2.9%.

**Q.** How did the displacement turn out when `CC1CC(C)CN(S(=O)(=O)c2ccc(F)cc2)C1` (stereo not drawn) was run?
**A.** Its displacement is -9%.

**Q.** With `O=[N+]([O-])c1ccc(N2CCN(S(=O)(=O)c3ccccc3)CC2)cc1NCCc1ccccc1` as the molecule, how does the displacement read?
**A.** The displacement was 7.8%.

**Q.** With `CC1=C(C(=O)Nc2ccc(Cl)cc2)C(c2ccc([N+](=O)[O-])cc2)NC(=S)N1` (stereo not drawn) as the molecule, how does the displacement read?
**A.** The displacement was 4.6%.

**Q.** How did the displacement turn out when `O=C1C(Nc2ccccc2)=CC(c2cccc(F)c2)N1c1ccccc1` (stereo not drawn) was run?
**A.** Its displacement is 14.1%.

**Q.** With `O=C(O)CCCCCCCCCCN1C(=O)/C(=C/c2cccc(Br)c2)SC1=S` as the molecule, how does the displacement read?
**A.** The displacement was -3.4%.
